Screens deposited in PubChem by National Center for Advancing Translational Sciences (NCATS).
hERG WT inh = KCNH2 (human, wildtype) channel inhibition. Q12809. U2OS, BacMam KCNH2, thallium flux FluxOr; stronger effect = lower value. activity change, % at 1.84 µM. 0.37% of 340,000 active. AID 720551;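 active = maximum activity change below -70%; inconclusive = maximum activity change between -70% and -50%; inactive = maximum activity change above -50%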
Target sequence (Q12809 whole entry, looked up): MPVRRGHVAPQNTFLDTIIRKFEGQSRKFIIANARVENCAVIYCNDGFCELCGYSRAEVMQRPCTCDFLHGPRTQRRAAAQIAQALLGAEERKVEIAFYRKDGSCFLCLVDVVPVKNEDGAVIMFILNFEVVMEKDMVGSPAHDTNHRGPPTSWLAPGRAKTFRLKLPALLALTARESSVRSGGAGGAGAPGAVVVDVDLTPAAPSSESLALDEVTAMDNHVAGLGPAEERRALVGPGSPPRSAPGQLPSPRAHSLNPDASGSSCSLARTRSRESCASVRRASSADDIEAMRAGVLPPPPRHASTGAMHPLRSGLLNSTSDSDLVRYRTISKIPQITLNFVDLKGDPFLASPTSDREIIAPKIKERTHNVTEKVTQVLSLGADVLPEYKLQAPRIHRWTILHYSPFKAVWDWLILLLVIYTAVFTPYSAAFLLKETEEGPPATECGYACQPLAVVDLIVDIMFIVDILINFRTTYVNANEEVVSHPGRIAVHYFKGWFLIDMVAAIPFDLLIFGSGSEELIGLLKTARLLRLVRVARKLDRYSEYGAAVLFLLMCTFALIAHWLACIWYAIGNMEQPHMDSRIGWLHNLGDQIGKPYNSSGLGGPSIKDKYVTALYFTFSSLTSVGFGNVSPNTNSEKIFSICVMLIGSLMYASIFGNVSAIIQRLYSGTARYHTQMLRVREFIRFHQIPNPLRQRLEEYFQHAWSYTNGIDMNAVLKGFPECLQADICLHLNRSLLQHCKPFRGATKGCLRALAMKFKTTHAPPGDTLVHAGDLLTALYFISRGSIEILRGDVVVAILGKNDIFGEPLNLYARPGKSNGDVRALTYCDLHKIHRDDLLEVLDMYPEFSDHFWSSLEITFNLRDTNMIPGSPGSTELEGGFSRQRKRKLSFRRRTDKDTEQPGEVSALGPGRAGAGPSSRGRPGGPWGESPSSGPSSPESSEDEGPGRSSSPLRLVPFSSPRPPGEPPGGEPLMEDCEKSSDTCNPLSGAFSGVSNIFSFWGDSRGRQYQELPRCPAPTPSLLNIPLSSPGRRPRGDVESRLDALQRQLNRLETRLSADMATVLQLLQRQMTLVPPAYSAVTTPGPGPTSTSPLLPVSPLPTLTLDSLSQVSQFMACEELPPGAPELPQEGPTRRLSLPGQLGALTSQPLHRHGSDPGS
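U2OS cells transduced with wild-type KCNH2 virus are loaded with FluxOr dye for 45 min, and thallium flux is measured in kinetic reads before and after stimulation buffer. Rate constants are normalized to DMSO controls.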
KCNH2 3.1 inh = KCNH2 3.1 (human) potassium channel inhibition; U2OS KCNH2 3.1, thallium flux FluxOr; stronger effect = lower value; 0.95% of 340,000 active; activity change, % (tested at about 1.8 µM);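 active = maximum activity change below -70%; inconclusive = maximum activity change from -70% to -50%; inactive = maximum activity change above -50%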;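 note: thallium influx rate constant from kinetic fluorescence after stimulation buffer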
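Steps: virus added to U2OS suspension (4 h, RT, dark); medium with 10% FBS added, cells plated, 37 C overnight; FluxOr/Red40 loading buffer 45 min RT; stimulation buffer, 2 min kinetic read; rate constant normalized.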
MBNL1-CUG inh = blocks human MBNL1 binding to CUG repeat RNA; Q9NR56; TR-FRET MBNL1-His/biotin-(CUG)12 binding, 665/545 ratio; Potency, µM (doses to about 57.5 µM), usual class: inhibitors; 0.036% of 280,000 active; active = well fitted inhibition curve with a large enough effect in the signal ratio, with a control signal flat, not every such curve was filed as active; inconclusive = small, poorly fitted or top-dose-only effect, or effect the other way, or a change in a side signal; inactive = no such curve, though single readings can be large or run the other way; the % refers to the signal ratio
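Inhibition of protein-RNA binding appears as loss of TR-FRET between terbium anti-His antibody on MBNL1-His and streptavidin-XL665 on biotin-(CUG)12. Activity is normalized to buffer-only and uninhibited-complex controls.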
TRPV1 agonist = agonists of human vanilloid receptor 1 (TRPV1). 0.19% of 320,000 active. Q8NER1. activation, % at 8.33 µM. TRPV1-expressing cells, Fluo-8 calcium influx, agonist mode. AID 540275; in the data active = activation above about 80%; inconclusive = between about 30% and that limit
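Cells expressing TRPV1 were dye-loaded with Fluo-8 and read kinetically: 10 s baseline, 3 min after compound (agonist portion), then 2 min after EC20 capsaicin (allosteric enhancer portion). Calcium-bound dye fluorescence at 480/520 nm.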
TRPV1 PAM = potentiators of human vanilloid receptor 1 (TRPV1); Q8NER1; TRPV1-expressing cells, Fluo-8 calcium influx, capsaicin EC20 potentiation; potentiation, % at 8.33 µM; 0.02% of 320,000 active; AID 540277; in the data active = potentiation above about 80%; inconclusive = between about 30% and that limit
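Fluo-8 calcium influx in TRPV1-expressing cells, kinetic read (ex 480/em 520 nm). Compound added and read 3 min for agonist activity, followed by capsaicin at EC20 final and 2 min further read for enhancement.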
Hits are given with their value. Only some compounds are listed: those with a hit (about 1.3% of all), similar ones and a draw of the others.

Screening O=C(C1CCCN1S(=O)(=O)c1cccc2nsnc12)N1CCN(c2ccc(F)cc2)CC1 (configuration not stated) returned hERG WT inh inactive, KCNH2 3.1 inh -74, MBNL1-CUG inh inconclusive, TRPV1 agonist inactive and TRPV1 PAM inactive.
Screening O=C(COC(=O)/C=C/c1ccc(OC(F)F)cc1)Nc1ccc(S(=O)(=O)N2CCCC2)cc1 returned hERG WT inh inactive, KCNH2 3.1 inh inactive, TRPV1 agonist inactive and TRPV1 PAM inactive.
For O=C(Nc1ccnn1C1CCN(C/C=C/c2ccccc2)CC1)c1ccccc1 the results were hERG WT inh -90.9, KCNH2 3.1 inh -90.8, MBNL1-CUG inh inactive, TRPV1 agonist inactive and TRPV1 PAM inactive.
Screening CC(Sc1ccccc1)C(=O)N/N=C/c1ccccc1 (configuration not stated) returned hERG WT inh inactive and KCNH2 3.1 inh inactive.
Cc1cccc(NC(=O)CNC(=O)CSc2nnc(C(F)(F)F)n2C)c1C was read as hERG WT inh -130, KCNH2 3.1 inh -186, TRPV1 agonist inactive and TRPV1 PAM inactive.
`CCOC(=O)c1c(C)nc2c(C)cccn12` gave hERG WT inh inactive, KCNH2 3.1 inh inactive, MBNL1-CUG inh inactive, TRPV1 agonist inactive and TRPV1 PAM inactive.
OCCC1CN(Cc2ccccc2O)CCN1CCc1ccccc1 (configuration not stated) was read as hERG WT inh inactive, KCNH2 3.1 inh inactive, MBNL1-CUG inh inactive, TRPV1 agonist inactive and TRPV1 PAM inactive.
Oc1ccc(C[C@H]2CNC(=S)N2CC2CCCN2C[C@H](Cc2ccc(O)cc2)N2C[C@H](Cc3ccccc3)N(CC3CCCCC3)C2=S)cc1 (some centres not stated) was read as hERG WT inh inactive and KCNH2 3.1 inh inactive.
Screening COc1ccc(/C=N/n2c(SC)nnc(C(C)(C)C)c2=O)cc1 returned hERG WT inh inactive, KCNH2 3.1 inh inactive, MBNL1-CUG inh inactive, TRPV1 agonist inactive and TRPV1 PAM inactive.
For CCOC(=O)c1c(NC(=O)C2CCCN(S(=O)(=O)c3ccccc3)C2)sc2c1CCCC2 (configuration not stated) the results were hERG WT inh inactive, KCNH2 3.1 inh inactive, MBNL1-CUG inh inactive, TRPV1 agonist inactive and TRPV1 PAM inactive.
Screening CCc1ccc([C@@H]2C[C@H]3[C@@H](CN2S(=O)(=O)c2ccc(C)cc2)C(=O)C[C@@H](c2ccc(C)cc2)N3S(=O)(=O)c2ccc(C)cc2)cc1 returned hERG WT inh inactive and KCNH2 3.1 inh inactive.
`Cc1cc(C)c2c(n1)sc1c(-c3ccccc3)c(C#N)c(N)nc12` gave hERG WT inh -243.6, KCNH2 3.1 inh -183.8, TRPV1 agonist inactive and TRPV1 PAM inactive.
`O=C(Nc1cccnc1)c1ccc(COc2cc(Cl)ccc2Cl)o1` gave hERG WT inh -104, KCNH2 3.1 inh inactive, MBNL1-CUG inh inactive, TRPV1 agonist inconclusive and TRPV1 PAM inactive.
CCN(CC(=O)Nc1c(F)cccc1F)C(=O)c1ccc(N2CCCCC2)c([N+](=O)[O-])c1 was read as hERG WT inh inactive, KCNH2 3.1 inh inactive, MBNL1-CUG inh inactive, TRPV1 agonist inactive and TRPV1 PAM inactive.
`CC(C)CCN1CCN(CC(c2ccccc2)c2ccccc2)CC1CCO` (configuration not stated) gave hERG WT inh inactive, KCNH2 3.1 inh -73.5, MBNL1-CUG inh inactive, TRPV1 agonist inactive and TRPV1 PAM inactive.
`CCC(C)(C(=O)NC1CCCC1)N(C)C(=O)c1ccccn1` (configuration not stated) gave hERG WT inh inactive, KCNH2 3.1 inh inactive, MBNL1-CUG inh inactive, TRPV1 agonist inactive and TRPV1 PAM 89.
Screening FC(F)c1nnc2ccc(Cl)nn12 returned hERG WT inh inactive, KCNH2 3.1 inh inactive, MBNL1-CUG inh inactive, TRPV1 agonist inactive and TRPV1 PAM inactive.
`Cc1ccc(CN2CCN(CCCn3cnc4c(OCc5ccccc5)ncnc43)CC2)cc1` gave hERG WT inh -127 and KCNH2 3.1 inh -97.
For CCOc1cc(S(=O)(=O)N2CC=C(c3ccc(F)cc3)CC2)c(OCC)cc1-n1cnnn1 the results were hERG WT inh -101.6, KCNH2 3.1 inh -82.4, MBNL1-CUG inh inactive, TRPV1 agonist inactive and TRPV1 PAM inactive.
